From PubChem BioAssay AID588342 (National Center for Advancing Translational Sciences (NCATS), 2011)
Among all 360,000 compounds or so, about 25,000 (6.9%) were called active. Another 9% or so got no clear call; they are omitted. The entries come from a sample that favours actives as a whole. Unmarked numbers belong to inactive results. Calls follow the shape of the dose curve; as a rule, active = well fitted inhibition curve with a large enough effect; inconclusive = small, poorly fitted or top-dose-only effect; inactive = flat fitted curve, though single readings scatter.

These compounds were tested against Luciferin 4-monooxygenase (Photinus pyralis) (UniProt P08659) (assay: qHTS profiling assay for firefly luciferase inhibitor/activator using purifed enzyme and Km concentrations of substrates (counterscreen for miR-21 project)). Settings: purified FLuc, luminescence inhibition; series mostly up to 57.5 µM; activity change, negative = inhibition: at the top concentration.
In short: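 Purified P. pyralis luciferase (10nM final) with 10uM D-luciferin and 10uM ATP (Km levels) in 50mM Tris acetate pH 7.5, 10mM Mg acetate, 0.01% Tween-20, 0.05% BSA; qHTS 6-point titration, ~60 µM downward; luminescence read.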
Also: nearly all actives have a fitted effect of over 55% in size.
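For activity change, negative = inhibition in this document: plate controls were vehicle for no effect and reference inhibitor for full effect.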
Potency is read from the fitted curve at half-maximal effect.

Sequence of Luciferin 4-monooxygenase (Photinus pyralis) (P08659 whole entry, looked up): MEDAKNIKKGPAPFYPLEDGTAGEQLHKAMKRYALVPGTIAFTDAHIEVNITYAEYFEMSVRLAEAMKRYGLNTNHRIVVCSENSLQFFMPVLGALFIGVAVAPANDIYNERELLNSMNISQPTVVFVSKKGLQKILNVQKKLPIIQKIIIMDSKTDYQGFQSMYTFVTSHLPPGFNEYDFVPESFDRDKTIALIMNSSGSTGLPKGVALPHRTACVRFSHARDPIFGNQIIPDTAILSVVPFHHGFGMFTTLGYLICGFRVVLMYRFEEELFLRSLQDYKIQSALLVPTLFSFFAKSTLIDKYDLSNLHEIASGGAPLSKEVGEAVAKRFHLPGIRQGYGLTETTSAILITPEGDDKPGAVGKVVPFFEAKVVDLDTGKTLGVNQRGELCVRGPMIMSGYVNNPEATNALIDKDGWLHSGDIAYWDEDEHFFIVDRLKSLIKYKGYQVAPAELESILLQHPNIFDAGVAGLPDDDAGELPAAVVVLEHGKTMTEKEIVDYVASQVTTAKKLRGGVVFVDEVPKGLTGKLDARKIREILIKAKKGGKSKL

| SMILES | activity change, negative = inhibition | Potency |
| --- | --- | --- |
| Cc1cc(NC(=O)c2cccc(N3C(=O)CCC3=O)c2)no1 | 3.05% |  |
| Nn1c(SCC(=O)Nc2nccs2)nnc1-c1ccco1 | 1.42% |  |
| COc1ccc(NC(=O)N2CCC(Cc3ccccc3)CC2)cc1 |  | 15.1 µM (active) |
| COc1cc2cc(C(=O)N/N=C/c3cccc(OC)c3OC)[nH]c2cc1OC |  | 16.9 µM (active) |
| CC(=O)NS(=O)(=O)c1ccccc1 | 4.9% |  |
| O=C(CSc1nnc(-c2ccncc2)n1-c1ccc(Cl)cc1)Nc1ccc(C(=O)O)cc1 | -4.75% |  |
| Cn1cc(CN2CCCCC2c2ccccn2)c(-c2ccc3c(c2)OCCO3)n1 (centres undefined) | 0.917% |  |
| COc1ccc(Cl)cc1NC(=O)CCC(=O)c1ccc(C)cc1 | 2.33% |  |
| CC1CC(C)CN(CCCNC(=O)c2csc3c2CCCCC3)C1 (centres undefined) | 0.607% |  |
| Cn1c(CC(=O)Nc2ccccc2)nnc1SCC(=O)c1ccccc1 | 1.04% |  |
| Cc1nc2ccccc2n1CC(=O)N/N=C/c1cccs1 | 4.13% |  |
| COc1ccc(Br)cc1CN1CCN(C(=O)c2cccc(OC)c2OC)CC1 | 5.02% |  |
| Cc1c(Cl)cccc1NC(=O)CCC(=O)N/N=C/c1ccco1 | -0.65% |  |
| O=C(Nc1ccc(Cl)cc1)c1ccsn1 |  | 12 µM (active) |
| O=C(COC(=O)Cc1ccc(Br)cc1)Nc1ccc(N2CCOCC2)cc1 | 1.52% |  |
| CN(CC(=O)Nc1ccc(F)c(F)c1F)C(=O)C1CC(=O)N(C2CCCC2)C1 (centres undefined) | 5.16% |  |
| O=C(Nc1nnc(CCc2ccccc2)s1)C1CCCO1 (centres undefined) | -2.69% |  |
| CC(=O)Nc1ccc(S(=O)(=O)NC(C)C(=O)OCCOc2ccc(F)cc2)cc1 (centres undefined) | -1.3% |  |
| Cc1cc(NC(=O)c2ccc(F)cc2)ccc1NC(=O)c1ccco1 |  | 16.9 µM (active) |
| O=C(CN1C(=O)CSc2ncccc21)N1CCOCC1 | -0.277% |  |
| CCOC(=O)c1cccc(NC(=O)c2cc(S(=O)(=O)N3CCCC(C)C3)cn2C)c1 (centres undefined) | 4.78% |  |
| CCOc1[nH]n(-c2ccc(Cl)cc2)c(=O)c1C=Nc1ccc(O)cc1 | 3.26% |  |
| Cc1nn(Cc2ccccc2)c(C)c1C(=O)N1CCN(CC(=O)Nc2ccccc2Cl)CC1 | 0.182% |  |
| CC1CCN(C(=O)COC(=O)CCC(=O)c2cccs2)CC1 | -5.08% |  |
| CSCCC(NC(=O)COc1ccccc1)C(=O)N(C)CC(=O)Nc1ccc(C)cc1 (centres undefined) | -1.45% |  |

| SMILES | activity change, negative = inhibition | Potency |
| --- | --- | --- |
| CCS(=O)(=O)N1CCC(n2c(C)nc3cccnc32)CC1 | 0.647% |  |
| COc1ccc(OC)c(-c2csc(-c3c(N)c(C(=O)c4ccccc4)n4ccccc34)n2)c1 | 0.147% |  |
| Cc1ccc(C(=O)Nc2nnc(C3=COCCO3)o2)cc1C | -6.57% |  |
| O=C(COC(=O)c1ccc(O)cc1O)NNC(=O)c1cccs1 | 0.579% |  |
| COCCOC(=O)c1[nH]c2c(c1C)C(=O)CC(c1ccc(OC)cc1)C2 (centres undefined) | 2.45% |  |
| O=C(Nc1ccc(OC(F)(F)F)cc1)C1CCCN(S(=O)(=O)c2ccc(Br)s2)C1 (centres undefined) | 1.48% |  |
| Cc1sc2ncnc(N3CCC(C(=O)Nc4nc5ccc(Cl)cc5s4)CC3)c2c1C |  | 15.1 µM (active) |
| CN=C1C=C/C(=N/N=c2\ccn(O)cc2C)C=C1C |  | 15.1 µM (active) |
| C/C(=N\NC(=O)COc1c(C)cccc1C)c1cccs1 | 6.97% |  |
| Cc1ccc2[nH]cc(CCCN3C(=O)c4ccccc4C3=O)c2c1 | -19.3% |  |
| CCc1noc(C)c1C(=O)Nc1nc2ccc(OC)cc2s1 |  | 5.36 µM (active) |
| CCOc1ccc(CNC(=O)c2cccc(Nc3nc4ccccc4n4nnnc34)c2)cc1OC | 0.0001% |  |
| O=C(Cc1cccs1)N/N=C/c1ccc(OCc2ccccc2)cc1 | 2.08% |  |
| CCOC(=O)C1CCN(C(=O)CSc2c3c(nc4ccc(Cl)cc24)CCCC3)CC1 | -13.8% |  |
| COc1ccc(SCc2cc(=O)c3ccc(C)c(C)c3[nH]2)cc1 | -9.1% |  |
| Clc1ccc(CSc2nncn3c2cc2occc23)cc1 | -18.1% |  |
| CC(C)c1ccc(Nc2nnc(SCC(=O)c3nnc(-c4ccccc4)o3)s2)cc1 |  | 10.7 µM (active) |
| N#Cc1cccc(OC(=O)c2ccc3c(=O)n4c(nc3c2)CCC4)c1 | 2.32% |  |
| CCOC(=O)c1sc(NC(=O)c2cc(S(=O)(=O)N3CCOCC3)ccc2C)nc1C | -0.843% |  |
| Cc1ccc(Nc2nc(N)nc(CSc3nnc(C)s3)n2)cc1 |  | 10.7 µM (active) |
| COc1ccc(S(=O)(=O)NCC(c2ccc(N(C)C)cc2)N2CCCC2)cc1 (centres undefined) | -3.23% |  |
| Cc1ccc(NC(=O)c2cc(-c3ccccc3O)n[nH]2)cc1C | -1.11% |  |
| CS(=O)(=O)N1CCN(C(=O)Cc2ccccc2)CC1 | 3.89% |  |
| CCCCN(C(=O)C1=NN(c2cc(C)ccc2C)C(=O)CC1)c1c(N)n(CCC)c(=O)[nH]c1=O | -0.555% |  |
